Experimental data taken from PubChem BioAssay AID652154 (Broad Institute, 2013).
The whole screen tested about 360,000 compounds, of which about 4,200 (1.2%) were called active.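 Rule for the calls: active = mean replicate inhibition at least 60% with every replicate also reaching 60%; inconclusive = only one of the two criteria is met; inactive = mean below 60% and not all replicates reaching 60%.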 The entries come from a sample that favours actives as a whole.

Experiment: PAX8 transcriptional activity inhibition in RMG-I – RMG-I cells, luciferase, single concentration, primary screen (AID 652154);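 note: luciferase light reporting Pax8 driven TPO promoter activity; plate controls were median of neutral control wells for no effect and mitoxantrone controls for full effect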
Details: RMG-I TPO-luciferase reporter, SteadyGlo, 24 h; at 12.6 µM; stronger effect = higher value

Row | Compound | inhibition
1 | O=C(C[C@@H]1CC[C@H](NS(=O)(=O)c2cccc(F)c2)[C@H](CO)O1)N1CCCCC1 | 2.78% (inactive)
2 | COc1cccc(CNC(=O)c2nnn(CC(=O)Nc3cc(C)ccc3C)c2N)c1 | 5.68% (inactive)
3 | C[C@H](NC(=O)C[C@H]1C=C[C@H](NS(=O)(=O)c2cccc(F)c2)[C@@H](CO)O1)c1ccccc1 | -17.2% (inactive)
4 | CC(C)=CCc1ccc(O)c(=O)cc1C(C)C | 79.1% (active)
5 | CCN(CC)CCN(C(=O)c1ccc2c(c1)CCCC2)c1nc2c(OC)cccc2s1 | 14.3% (inactive)
6 | CSc1nnc(NC(=O)c2nc(S(=O)(=O)Cc3ccc(C)cc3)ncc2Cl)s1 | 54.7% (inactive)
7 | COCC(=O)Nc1ccc2c(c1)OC[C@H](C)N(C(=O)COC)C[C@@H](C)[C@H](OC)CN(C)C2=O | -25.8% (inactive)
8 | C[C@@H]1CN([C@@H](C)CO)C(=O)c2cc(-c3cncnc3)cnc2O[C@H]1CN(C)Cc1cncnc1 | -3.91% (inactive)
9 | COc1ccc(NC(=O)N(C)C[C@@H]2OCCCC[C@@H](C)Oc3ccc(NS(=O)(=O)c4ccc(Cl)cc4)cc3C(=O)N([C@H](C)CO)C[C@H]2C)cc1 | 63.7% (active)
10 | CCCN1[C@H](C(=O)N2CCOCC2)[C@@H](CO)[C@@H]2Cn3c(ccc(/C=C/c4ccccc4)c3=O)[C@@H]21 | 78.4% (active)
11 | O=C(CCl)Nc1ccc(Sc2ccc(NC(=O)CCl)cc2)cc1 | 87.7% (active)
12 | COCC#Cc1ccc([C@@H]2[C@@H](CO)N3C(=O)CN(C(=O)C4CCOCC4)C[C@@H]23)cc1 | -23.4% (inactive)
13 | COc1ccc2c3c([nH]c2c1)[C@H](CO)N(C(=O)C1CCCCC1)CC31CCN(C(=O)c2ccncc2)CC1 | 3.94% (inactive)
14 | COc1ccc(CN(C)C[C@@H]2OCCCC[C@H](C)Oc3ccc(NS(=O)(=O)c4ccc(F)cc4)cc3C(=O)N([C@H](C)CO)C[C@H]2C)cc1 | -1.69% (inactive)
15 | O=C(CCl)Nc1cccc(CP(=O)(c2ccccc2)c2ccccc2)c1 | 18.2% (inactive)
16 | O=C(C[C@@H]1CC[C@@H](NC(=O)CC2CC2)[C@H](CO)O1)NCc1ccc(-c2ccccc2)cc1 | 2.89% (inactive)
17 | O=C(C[C@@H]1CC[C@@H]2[C@H](COC[C@@H](O)CN2C(=O)c2ccccc2F)O1)N1CCOCC1 | 5.42% (inactive)
18 | Cn1c(CC(=O)NNC(=O)c2ccccc2F)nc2ccccc21 | 74.1% (active)
19 | O=C(Nc1ccc(F)cc1)N1CCCCN2[C@H](CO)[C@H](c3ccc(C#Cc4ccccc4)cc3)[C@H]2C1 | 38% (inactive)
20 | C[C@@H]1CN([C@H](C)CO)C(=O)c2cc(NC(=O)Nc3ccc(F)cc3)ccc2O[C@@H](C)CCCCO[C@H]1CN(C)Cc1ccc(Cl)c(Cl)c1 | 77.5% (active)
21 | N/C(=N\OS(=O)(=O)c1cccc([N+](=O)[O-])c1)c1ccncc1 | 134% (active)
22 | CN(C(=O)CN1C(=O)S/C(=C\c2ccccc2F)C1=O)C1CCS(=O)(=O)C1 (stereo not drawn) | 10.3% (inactive)

Row | Compound | inhibition
23 | C[C@@H]1CCCCO[C@H](CN(C)S(C)(=O)=O)[C@@H](C)CN([C@H](C)CO)C(=O)c2cc(NS(=O)(=O)c3ccc(Cl)cc3)ccc2O1 | 7.33% (inactive)
24 | O=C(NC1CCCCC1)N[C@H]1CC[C@H](CCNS(=O)(=O)c2ccc(F)cc2)O[C@H]1CO | 1.61% (inactive)
25 | COCC(=O)Nc1ccc2c(c1)OC[C@H](C)N(C(=O)c1cnccn1)C[C@@H](C)[C@H](OC)CN(C)C2=O | -7.83% (inactive)
26 | COc1ccc(NC(=O)Nc2ccc3c(c2)C(=O)N([C@@H](C)CO)C[C@H](C)[C@@H](CN(C)C(=O)NC2CCCCC2)O3)cc1 | -4.33% (inactive)
27 | Cc1cccc(NC(=O)c2nc(S(=O)(=O)Cc3ccccc3)ncc2Cl)c1 | 64.5% (active)
28 | C[C@@H]1CN([C@H](C)CO)C(=O)c2cc(NC(=O)C3CCCCC3)ccc2O[C@H]1CN(C)C(=O)Nc1ccccc1 | 9.45% (inactive)
29 | CC=Cc1ccc2n(c1=O)C[C@H]1[C@H](CO)[C@@H](C(=O)N3CCCCC3)N(Cc3ccccn3)[C@@H]21 (mixture of isomers) | 0.555% (inactive)
30 | C[C@H](CO)N1C[C@H](C)[C@@H](CN(C)Cc2ccc(Cl)c(Cl)c2)Oc2ccc(NC(=O)Nc3ccc(C(F)(F)F)cc3)cc2CC1=O | 99.1% (active)
31 | CN1CCN(C(=O)C[C@H]2C[C@@H]3c4cc(NS(=O)(=O)c5ccc(F)cc5)ccc4O[C@@H]3[C@@H](CO)O2)CC1 | -4.63% (inactive)
32 | O=c1cc(O)c(-c2cccc(C(F)(F)F)c2)c(Cl)[nH]1 | 4.02% (inactive)
33 | OC[C@@H]1CN(Cc2cccs2)C[C@H](n2cnc3c(NC4CCCC4)ncnc32)O1 | -6.69% (inactive)
34 | C[C@H]1CCCCO[C@@H](CN(C)Cc2ccccc2)[C@@H](C)CN([C@@H](C)CO)C(=O)c2cc(NC(=O)Cc3ccccc3)ccc2O1 | -9.52% (inactive)
35 | O=C(C[C@@H]1C[C@@H]2c3cc(NS(=O)(=O)c4ccccc4)ccc3O[C@@H]2[C@@H](CO)O1)NC1CCCCC1 | 15.4% (inactive)
36 | C[C@@H]1CCCCO[C@H](CN(C)S(=O)(=O)c2ccc(Cl)cc2)[C@H](C)CN([C@@H](C)CO)C(=O)c2cc(NS(=O)(=O)c3cccs3)ccc2O1 | 35.2% (inactive)
37 | C[C@H](CO)N1C[C@H](C)[C@@H](CN(C)S(=O)(=O)c2cccc(F)c2)Oc2cc(C#CCN(C)C)ccc2S1(=O)=O | 14.6% (inactive)
38 | C[C@@H]1CN([C@H](C)CO)C(=O)c2cc(NS(=O)(=O)c3cccs3)ccc2O[C@@H](C)CCCCO[C@@H]1CN(C)S(=O)(=O)c1ccc(Cl)cc1 | 32.3% (inactive)
39 | Cc1ccc(-c2cc(C(=O)N/N=C/C=C/c3ccccc3)n[nH]2)o1 | 47.7% (inactive)
40 | O=C(C1CC1)N1CCCCN2[C@H](C1)[C@@H](c1ccc(-c3cccc(F)c3)cc1)[C@@H]2CO | 4.79% (inactive)
41 | C[C@@H]1CN([C@H](C)CO)C(=O)Cc2cc(NS(C)(=O)=O)ccc2O[C@H]1CN(C)S(=O)(=O)c1ccccc1 | -11.5% (inactive)
42 | Cc1cccc(NC(=O)CCN2CC(C)CC(C)C2)c1 (stereo not drawn) | 2.21% (inactive)
43 | Cc1ccccc1S(=O)(=O)N1[C@@H](C#N)[C@H](c2ccccc2)[C@@H]1CO | -4.36% (inactive)
